Data: PubChem BioAssay (NCI)
The panel holds about 83,000 compounds, 20% with a hit somewhere; the sample as a whole holds those more often.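 Compound tested at a single concentration for 48 hours in 96-well plates; a percent growth value below 10 was scored as active.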 Values without a mark were called inactive. Active and inactive are the calls of the source.

test system: HL-60(TB) leukemia; assay: NCI-60 one-dose screen, 48 h (100 = growth as untreated, 0 = no growth, -100 = all killed); conditions: 10 µM unless noted

**Q.** `CC(C)=CC(=O)N[C@@H]1CC2CCC3C(CC[C@@]4(C)C3CC[C@@H]4C(C)N(C)C)[C@@]2(C)C[C@@H]1O` (some centres not stated) was tested. Which growth did it give?
**A.** -63.8% (active)

**Q.** With `COc1cc2cc(Oc3ccc(NC(=O)Nc4ccccc4)cc3)c(C)nc2cc1OCCN1CCCCC1` as the compound, how does the growth read?
**A.** -46.8% (active)

**Q.** With `C=C(C)[C@@H]1CC[C@]2(C)CC[C@]3(C)[C@H](CC[C@@H]4[C@@]5(C)CCCNC(C)(C)[C@@H]5CC[C@]43C)[C@@H]12` as the compound, how does the growth read?
**A.** 35.7%

**Q.** How did the growth turn out when `Fc1ccc(/C=C/c2cc(/C=C/c3ccc(F)cc3)n(-c3cc(F)cc(F)c3)n2)cc1` was run?
**A.** 78.9%

**Q.** Which growth does the source give for `CCCCC[C@H]1C/C=C2/C(=O)C(Cl)=C[C@@H]2C/C=C\CCCC(=O)O1` here?
**A.** -9.03% (active)

**Q.** For `ONc1nc(NO)c2[nH]cnc2n1`, which growth is on record?
**A.** 15.1%

**Q.** `C=C(C)[C@@H]1CC[C@]2(C(=O)NCCNCCNCCN)CC[C@]3(C)[C@H](CC[C@@H]4[C@@]5(C)CC[C@H](O)C(C)(C)[C@@H]5CC[C@]43C)[C@@H]12` was tested. Which growth did it give?
**A.** -24% [100 µM] (active)

**Q.** `COc1ccc(NC(=O)Nc2ccc(OCCCCCC(=O)NO)cc2)cc1` was tested. Which growth did it give?
**A.** 97.6%

**Q.** For `COc1cc(F)c(F)c(Nc2ccc(I)cc2F)c1NS(=O)(=O)C1(C[C@H](O)CO)CC1`, which growth is on record?
**A.** 23.9%

**Q.** Which growth does the source give for `O=C(CN1CCN(c2cc3c(cc2F)c(=O)c(C(=O)O)cn3C2CC2)CC1)N/N=C/c1ccco1` here?
**A.** 103%

**Q.** Which growth does the source give for `Cc1ccc(S(=O)(=O)N(c2ccc(Cl)cc2)c2ccc(Br)cc2C(=O)O)cc1` here?
**A.** 110%

**Q.** With `CCC1S/C(=N\N=C(/C)c2cc3ccccc3o2)N(c2ccccc2)C1=O` (configuration not stated) as the compound, how does the growth read?
**A.** -93.7% (active)
